According to PubChem BioAssay AID652115 (Broad Institute, 2013):
Values joined by “and” are separate entries in the source; they are usually repeats but may differ in a detail not shown here. Equal values may be shown once. Among all 330,000 compounds or so, about 3,800 (1.2%) were called active. Cut-off read from the data, not from the text of the source: active = inhibition above about 15%; inconclusive = no clear call, values can overlap the other calls; inactive = below that. The list comes from a sample in which actives are over-represented; it also holds similar structures and randomly drawn compounds.

biological target: NAD-dependent protein deacylase sirtuin-5, mitochondrial (Homo sapiens) (UniProt Q9NXA8); assay: blockers of sirtuin-5 deacylase activity – biochemical, fluorescence imaging, single point, set 5, primary screen (AID 652115); details: Purified SirT5, succinyl-peptide AMC, trypsin-coupled fluorescence; at 15 µM; active compounds read high
Sequence (Q9NXA8 whole entry, looked up): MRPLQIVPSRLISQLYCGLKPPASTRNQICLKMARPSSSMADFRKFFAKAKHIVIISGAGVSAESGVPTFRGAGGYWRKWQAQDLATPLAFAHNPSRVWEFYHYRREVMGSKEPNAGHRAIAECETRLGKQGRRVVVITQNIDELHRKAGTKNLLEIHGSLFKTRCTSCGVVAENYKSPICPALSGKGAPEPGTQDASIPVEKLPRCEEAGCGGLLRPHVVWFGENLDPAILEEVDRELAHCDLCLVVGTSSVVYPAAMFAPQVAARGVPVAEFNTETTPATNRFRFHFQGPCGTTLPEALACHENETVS

SMILES | inhibition
COc1cccc(C(=O)Nc2nc3ccc(S(C)(=O)=O)cc3s2)c1 | -3% (inactive)
C[C@@H]1CN([C@H](C)CO)C(=O)c2cc(NS(=O)(=O)c3cccs3)ccc2O[C@@H](C)CCCCO[C@H]1CN(C)Cc1ccc(C(F)(F)F)cc1 | 13.1% (inactive)
CC(=O)N1[C@@H](CO)[C@@H](c2ccc(C3=CCCC3)cc2)C12CN(C(=O)C1CC1)C2 | 3.6% (inactive)
C[C@@H]1CN([C@@H](C)CO)S(=O)(=O)c2ccc(C3=CCCC3)cc2O[C@@H]1CN(C)Cc1ccncc1 | 0.906% (inactive)
O=C([C@H]1[C@H](CO)[C@H]2Cn3c(ccc(C4=CCCCC4)c3=O)[C@@H]1N2)N1CCCCC1 | -11.2% (inactive)
CO[C@H]1CN(C)C(=O)c2ccc(NC(=O)c3cnccn3)cc2OC[C@H](C)N(C)C[C@@H]1C | 0.983% (inactive)
Cc1ccc(SCCC(=O)Nc2cc(C)on2)cc1 | -2.48% (inactive)
CCOC(=O)c1c(NC(=S)Nc2ccccc2C)sc2c1CCC2 | 22.8% (active)
CO[C@H]1O[C@H](CO)[C@@H](OC(=O)Nc2ccccc2)[C@H](OC(=O)Nc2ccc3c(c2)OCO3)[C@H]1OC(=O)Nc1ccc2c(c1)OCO2 | 2.4% (inactive)
COc1ccc(C#Cc2ccc3c(c2)[C@]2(C(=O)N3)[C@H](c3ccccc3OCCO)N3[C@H](c4ccccc4)[C@H](c4ccccc4)OC(=O)[C@H]3[C@@H]2C(=O)N2CCCCCCC2)cc1 | 0.608% (inactive)
O=C(COC(=O)c1ccc([N+](=O)[O-])o1)NC12CC3CC(CC(C3)C1)C2 | -5.22% (inactive)
CN(C)CC(=O)Nc1ccc2c(c1)[C@H]1C[C@H](CC(=O)NCc3ccccn3)O[C@@H](CO)[C@H]1O2 | -6.14% (inactive)
Cc1cc([N+](=O)[O-])ccc1NS(=O)(=O)c1ccccc1 | 4.53% (inactive)
O=C(OCC(=O)N1CCOCC1)c1ccc2ccccc2c1 | -8.77% (inactive)
COCCNC(=O)C[C@H]1C[C@H]2c3cc(NS(C)(=O)=O)ccc3O[C@H]2[C@H](CO)O1 | -4.62% (inactive)
OC[C@@H]1CN(Cc2cccs2)C[C@H](n2cnc3c(Nc4ccccc4)ncnc32)O1 | 19.4% (active)
COC(=O)C(CC#Cc1ccc2c(c1)[C@]1(C(=O)N2)[C@H](c2ccccc2OCCO)N2[C@H](c3ccccc3)[C@H](c3ccccc3)OC(=O)[C@H]2[C@@H]1C(N)=O)C(=O)OC | 19.5% (active)
C[C@H](CO)N1C[C@H](C)[C@@H](CN(C)Cc2ccc(-c3ccccc3)cc2)Oc2ccc(NC(=O)CCC(F)(F)F)cc2CC1=O | 16.8% (active)
O=C(C[C@H]1CC[C@@H]2[C@H](COC[C@H](O)CN2S(=O)(=O)c2ccccc2)O1)N1CCOCC1 | -0.872% (inactive)
O=C(Cc1ccccn1)NCC[C@H]1CC[C@@H](NS(=O)(=O)c2ccc(F)cc2)[C@H](CO)O1 | -3.9% (inactive)
O=C(C=CC(=O)Nc1ccc(F)cc1F)Nc1ccc(F)cc1F | 2.61% (inactive)
CC(C)C#Cc1ccc2c(c1)O[C@H](CN(C)Cc1ccccc1)[C@H](C)CN([C@@H](C)CO)S2(=O)=O | -0.3% (inactive)
C[C@@H]1CCCCO[C@H](CN(C)S(=O)(=O)c2ccc(F)cc2)[C@H](C)CN([C@@H](C)CO)C(=O)c2cc(NS(=O)(=O)c3ccccc3)ccc2O1 | 4.58% (inactive)
C=CCC[C@@H](Cc1ccc(F)cc1)C(=O)OC[C@@H](C)NC(=O)[C@H](CC=C)CC(=O)N(CCO)Cc1ccccc1 | -0.88% (inactive)

SMILES | inhibition
COc1ccc(C[C@@H]2CCc3cnnn3COC[C@H](c3ccccc3)NC2=O)cc1 | 2.11% (inactive)
O=C(NCCCc1ccccc1)C1CCC(=O)N(CCc2ccc(Cl)cc2)C1 (stereo not given) | -3.16% (inactive)
C[C@@H]1CN([C@@H](C)CO)S(=O)(=O)c2ccc(C#CCC3CCCC3)cc2O[C@H]1CN(C)Cc1ccc(C(=O)O)cc1 | 17.1% (active)
O=S(=O)(Cc1ccccc1)N1CCCCN2[C@@H](CO)[C@@H](c3ccc(-c4ccc(F)cc4)cc3)[C@@H]2C1 | 4.06% (inactive)
O=C(NC(c1ccc(-c2ccccc2)cc1)c1cnccn1)C1CCN(CCOc2ccc(Cl)cc2Cl)CC1 (stereo not given) | -0.795% (inactive)
COc1ccccc1OCC(=O)OCc1cc(-c2ccco2)on1 | 18.8% (active)
CCOC(=O)c1c(-c2ccccc2)oc2ccc(OCC(=O)NN)cc12 | 6.17% (inactive)
N#Cc1ccc(-c2ccc([C@@H]3[C@H]4CNC[C@@H]3N4Cc3cc(F)ccc3F)cc2)cc1 | -3.56% (inactive)
COc1ccc(Cn2c(=S)[nH]c3cc(C(=O)N4CCCCC4)ccc3c2=O)cc1 | 16.6% (active)
CC(C)c1ccc(C=NNc2ccc([N+](=O)[O-])cn2)cc1 | 1.24% (inactive)
O=S1(=O)CC(N2CCN(CCO)CC2)CN1Cc1cn(Cc2ccc(Cl)cc2)nn1 (stereo not given) | 32.8% (active)
CCc1nnc(NS(=O)(=O)c2ccc(NC(=S)NC(=O)c3cccs3)cc2)s1 | 19.1% (active)
O=C(C1CC1)N1CC(=O)N2[C@H](CO)[C@@H](c3ccc(-c4ccccc4F)cc3)[C@@H]2C1 | -3.61% (inactive)
COc1ccc(S(=O)(=O)Nc2ccc3c(c2)C(=O)N([C@H](C)CO)C[C@@H](C)[C@@H](CN(C)Cc2ccccc2)O3)cc1 | 3.29% (inactive)
COc1ccc(S(=O)(=O)Nc2cccc3c2O[C@@H](CN(C)Cc2ccc(-c4ccccc4)cc2)[C@H](C)CN([C@H](C)CO)C3=O)cc1 | 19.6% (active)
Cc1ccc(S(=O)(=O)N(C)C[C@@H]2Oc3cc(C4=CCCC4)ccc3S(=O)(=O)N([C@@H](C)CO)C[C@@H]2C)cc1 | 8.8% (inactive)
Cc1nnc(NC(=O)c2ccc3nccnc3c2)s1 | 16.3% (active)
C[C@H](CO)N1C[C@H](C)[C@H](CN(C)CC2CC2)Oc2cc(-c3ccc(F)cc3)ccc2S1(=O)=O | -4.28% (inactive)
COCCCNC(=S)NNC(=O)C(O)(c1ccccc1)c1ccccc1 | -5.23% (inactive)
COc1ccccc1S(=O)(=O)N1CC[C@@H]2[C@H]1c1cc(-c3ccccc3)ccc1N[C@@H]2CO | 2.02% (inactive)
C[C@H](CO)N1C[C@H](C)[C@@H](CN(C)C(=O)Nc2ccnc(N3CCOCC3)c2)OCc2ccccc2-c2c(n(C)c3ccccc23)C1=O | -5.68% (inactive)
CCCNC(=O)N1C[C@H](C)[C@@H](OC)CN(C)C(=O)c2ccc(NS(C)(=O)=O)cc2OC[C@@H]1C | -4.54% (inactive)
CN(CCO)c1ccc(/C=N/Nc2nncc3ccccc23)cc1 | 25% (active)
CN(C)S(=O)(=O)c1ccc(C(=O)NCCN=C2NS(=O)(=O)c3ccccc32)cc1 | 15.2% (active)

SMILES | inhibition
Cc1ccc(NC(=O)Cc2nnc(SCC(=O)Nc3nncs3)n2C)cc1 | 17.8% (active)
OC[C@@H]1CN(Cc2cccs2)C[C@H](n2cnc3c(NC4CCCC4)ncnc32)O1 | 5.79% (inactive)
CN(C)C(=O)c1ccc(-c2ccc(C3[C@@H]4CN(C(=O)Nc5ccccc5)C[C@H]3N4)cc2)cc1 (stereo not given in full) | -1.69% (inactive)
COc1cccc(-c2cnc3c(c2)C(=O)N([C@H](C)CO)C[C@H](C)[C@@H](CN(C)Cc2ccc(C(=O)O)cc2)O3)c1 | -2.74% (inactive)
O=S(=O)(NC1CC1)c1ccc2c3c(cccc13)CC2 | -2.65% (inactive)
C[C@@H]1CN([C@@H](C)CO)C(=O)c2cccc(NC(=O)Nc3ccc(F)cc3)c2O[C@H]1CN(C)Cc1ccc(-c2ccccc2)cc1 | -1.08% (inactive)
O=C(COC(=O)c1cccnc1Cl)NC12CC3CC(CC(C3)C1)C2 | 0.076% (inactive)
COc1ccccc1-c1cn(CC[C@@H]2CC[C@@H](NC(=O)c3ccccc3F)[C@H](CO)O2)nn1 | -1.68% (inactive)
CC(C)NC(=O)Nc1ccc2c(c1)C(=O)N([C@H](C)CO)C[C@H](C)[C@@H](CN(C)Cc1ccc(C(F)(F)F)cc1)OCCCC[C@@H](C)O2 | 0.221% (inactive) and 2.28% (inactive)
O=C(CCN1C(=O)C2C3C=CC(C3)C2C1=O)Oc1ccc2ccccc2c1 (stereo not given) | 19.8% (active)
C[C@@H](NC(=O)C[C@H]1C[C@H]2c3cc(NC(=O)Nc4ccccc4F)ccc3O[C@H]2[C@@H](CO)O1)c1ccccc1 | 2.15% (inactive)
CC(=O)c1ccc(NC(=O)Cn2c(=O)oc3ccccc32)cc1 | -1.5% (inactive)
Cc1cc2cc(CN(Cc3cccs3)Cc3nnnn3CC3CCCO3)c(=O)[nH]c2cc1C (stereo not given) | -2.28% (inactive)
CN1CCN(C(=O)C[C@H]2CC[C@@H](NC(=O)c3ccc4c(c3)OCO4)[C@H](CO)O2)CC1 | 1.96% (inactive)
COc1ccccc1NC(=O)N1CCCCN2[C@H](CO)[C@H](c3ccc(C#CC4CC4)cc3)[C@@H]2C1 | 0.625% (inactive)
COc1cccc(C#Cc2cnc3c(c2)C(=O)N([C@H](C)CO)C[C@@H](C)[C@@H](CN(C)C(=O)C2CCC2)O3)c1 | 0.234% (inactive)
C[C@H]1CN([C@@H](C)CO)C(=O)Cc2cc(NC(=O)Cn3cnnn3)ccc2O[C@H]1CN(C)Cc1ccc(C(=O)O)cc1 | 18% (active)
COc1cccc(/C=N/Nc2ccc(S(=O)(=O)Nc3ccccc3C(=O)O)cc2[N+](=O)[O-])c1O | 19% (active)
COc1ccccc1-c1cnc2c(c1)C(=O)N([C@@H](C)CO)C[C@@H](C)[C@H](CN(C)Cc1cccnc1)O2 | 0.854% (inactive)
O=C(O)c1ccccc1/C=N/Nc1ccc(S(=O)(=O)Nc2ccc(Cl)cc2)cc1[N+](=O)[O-] | 10.8% (inactive)
CCOC(=O)N1CCN(C(=O)C[C@@H]2C[C@@]3(C(=O)OC)CC(C)(C)CC=C3N(Cc3ccco3)C2=O)CC1 | -1.2% (inactive)
COc1cc(/C=C2/C(=O)NN(c3cccc(Cl)c3)C2=O)cc(Br)c1O | 9.45% (inactive)
